Experimental data taken from PubChem BioAssay AID1159580 (chemical genetic matrix, 2015).
Values joined by “and” are separate entries in the source; they are usually repeats but may differ in a detail not shown here. Identical values can stand only once. The whole screen tested about 5,500 compounds, of which about 2,000 (36%) were called active. Not shown: some 18% with an inconclusive outcome. No stated cut-off is given here; in the data, active means normalized growth mostly below about 0.91 (no sharp cut-off); inconclusive means no clear call, values can overlap the other calls; inactive means mostly above about 0.92. This is one part of the list.

Experiment: chemical genetic growth profiling, strain panel (AID 1159580);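 further: tested at 20 µM; growth read once vehicle control cultures reached saturation at 30 °C; 1 = growth at the plate median or of vehicle wells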
Settings: S. cerevisiae deletion strains, growth OD

Measured: normalized growth

NC(=O)c1cccc(N)c1
inactive: locus YAL013W, strain DEP1, stronger effect = lower value 1 and 1.01 | locus YAL021C, strain ccr4, stronger effect = lower value 0.979 | locus YAL026C, strain drs2, stronger effect = lower value 0.97 | locus YAL030W, strain snc1, stronger effect = lower value 0.992 | locus YAL040C, strain CLN3, stronger effect = lower value 1 | locus YBL061C, strain skt5, stronger effect = lower value 0.977 | locus YBR009C, strain hhf1, stronger effect = lower value 0.998 | locus YBR021W, strain FUR4, stronger effect = lower value 0.968 | locus YBR023C, strain chs3, stronger effect = lower value 0.981 | locus YBR171W, strain sec66, stronger effect = lower value 0.962 | locus YBR229C, strain ROT2, stronger effect = lower value 1 | locus YBR231C, strain swc5, stronger effect = lower value 0.967 | locus YBR279W, strain paf1, stronger effect = lower value 0.99 | locus YCL011C, strain gbp2, stronger effect = lower value 0.957 | locus YCL016C, strain dcc1, stronger effect = lower value 0.988 | locus YCL029C, strain bik1, stronger effect = lower value 1 | locus YCL061C, strain MRC1 (second series), stronger effect = lower value 1 | locus YCL069W, strain vba3, stronger effect = lower value 0.962 | locus YCR088W, strain abp1, stronger effect = lower value 0.972 | locus YDL005C, strain med2, stronger effect = lower value 0.969 | locus YDL035C, strain GPR1, stronger effect = lower value 1 | locus YDL040C, strain nat1, stronger effect = lower value 0.988 | locus YDL074C, strain BRE1, stronger effect = lower value 1.01 | locus YDL101C, strain DUN1, stronger effect = lower value 1.01 | locus YDL134C, strain PPH21, stronger effect = lower value 0.999 | locus YDL185W, strain tfp1, stronger effect = lower value 1.01 | locus YDL192W, strain arf1, stronger effect = lower value 0.999 | locus YDR001C, strain nth1, stronger effect = lower value 0.979 | locus YDR069C, strain doa4, stronger effect = lower value 0.966 | locus YDR101C, strain arx1, stronger effect = lower value 0.987 | locus YDR137W, strain rgp1, stronger effect = lower value 0.976 | locus YDR150W, strain NUM1, stronger effect = lower value 1.01 | locus YDR159W, strain sac3, stronger effect = lower value 0.965 | locus YDR162C, strain NBP2, stronger effect = lower value 1 | locus YDR195W, strain ref2 0.958 | locus YDR297W, strain sur2, stronger effect = lower value 0.98 | locus YDR318W, strain mcm21, stronger effect = lower value 0.985 | locus YDR334W, strain swr1, stronger effect = lower value 0.96 | locus YDR335W, strain msn5, stronger effect = lower value 0.97 | locus YDR363W, strain ESC2, stronger effect = lower value 1 | locus YDR388W, stronger effect = lower value 0.993 | locus YDR392W, strain spt3, stronger effect = lower value 0.965 | locus YDR502C, strain sam2, stronger effect = lower value 1.01 | locus YEL003W, strain gim4, stronger effect = lower value 0.979 | locus YEL037C, strain rad23, stronger effect = lower value 0.969 | locus YEL061C, strain CIN8 (second series), stronger effect = lower value 0.954 | locus YEL061C, strain CIN8, stronger effect = lower value 1.01 | locus YER002W, strain NOP16, stronger effect = lower value 1.02 | locus YER015W, strain faa2, stronger effect = lower value 0.983 | locus YER016W, strain bim1, stronger effect = lower value 0.977 | locus YER110C, stronger effect = lower value 0.996 | locus YER111C, strain swi4, stronger effect = lower value 0.966 | locus YER155C, strain BEM2 (second series), stronger effect = lower value 0.965 | locus YER155C, strain BEM2, stronger effect = lower value 0.99 | locus YER167W, strain BCK2, stronger effect = lower value 1 | locus YFR010W, strain ubp6, stronger effect = lower value 0.968 | locus YGL078C, strain dbp3, stronger effect = lower value 1 | locus YGL086W, strain mad1, stronger effect = lower value 0.988 | locus YGL167C, strain pmr1, stronger effect = lower value 0.981 | locus YGL173C, strain kem1, stronger effect = lower value 0.984 | locus YGL227W, strain vid30, stronger effect = lower value 0.966 | locus YGL240W, strain doc1, stronger effect = lower value 0.969 | locus YGL248W, strain PDE1, stronger effect = lower value 1 | locus YGL253W, strain hxk2, stronger effect = lower value 0.963 | locus YGR078C, strain PAC10, stronger effect = lower value 1 and 1.05 | locus YGR135W, strain pre9, stronger effect = lower value 0.986 | locus YGR229C, strain SMI1, stronger effect = lower value 1.01 | locus YGR252W, strain gcn5, stronger effect = lower value 0.978 | locus YHR013C, strain ard1, stronger effect = lower value 0.972 | locus YHR027C, strain rpn1, stronger effect = lower value 0.974 | locus YHR030C, strain SLT2, stronger effect = lower value 1.01 | locus YHR079C, strain IRE1 (second series), stronger effect = lower value 0.994 | locus YHR094C, strain hxt1, stronger effect = lower value 0.998 | locus YHR129C, strain ARP1, stronger effect = lower value 1 | locus YHR142W, strain chs7, stronger effect = lower value 0.968 | locus YHR200W, strain rpn10, stronger effect = lower value 0.993 | locus YIL066C, strain RNR3, stronger effect = lower value 1 | locus YIL073C, strain SPO22, stronger effect = lower value 1.02 | locus YIL125W, strain kgd1, stronger effect = lower value 0.996 | locus YIR030C, strain dcg1, stronger effect = lower value 0.996 | locus YJL092W, strain hpr5, stronger effect = lower value 0.954 | locus YJL095W, strain BCK1 (second series), stronger effect = lower value 0.979 | locus YJL095W, strain BCK1, stronger effect = lower value 1 | locus YJL115W, strain asf1, stronger effect = lower value 0.966 | locus YJL129C, strain trk1, stronger effect = lower value 0.965 | locus YJL134W, strain LCB3, stronger effect = lower value 1 | locus YJL154C, strain vps35, stronger effect = lower value 0.979 | locus YJL164C, strain tpk1, stronger effect = lower value 1 | locus YJL166W, strain qcr8, stronger effect = lower value 1.01 | locus YJL168C, strain set2, stronger effect = lower value 0.99 | locus YJL187C, strain SWE1 (second series), stronger effect = lower value 1.01 | locus YJL187C, strain SWE1, stronger effect = lower value 0.968
